High-throughput results: PubChem BioAssay, Buhrlage Lab, Dana-Farber Cancer Institute and Novartis Institutes for BioMedical Research (Cambridge, Mass)
USP28 block: inhibitors of human USP28 deubiquitinase; purified USP28, Ub-rhodamine cleavage fluorescence, 30 min; 47,000 tested, 3% active; inhibition, % at 25 µM; AID 1645857, 2021
USP10 block: inhibitors of human USP10 deubiquitinase. purified USP10, Ub-rhodamine fluorescence, 60 min. inhibition, % at 20 µM. 47,000 tested, 1.1% active
USP8 inh: inhibitors of human USP8 deubiquitinase; 47,000 tested, 4.2% active; Ubiquitin carboxyl-terminal hydrolase 8 (Homo sapiens), P40818; inhibition, % at 20 µM; AID 1645853, 2021; purified USP8, Ub-rhodamine cleavage fluorescence, 30 min
USP17 inh: inhibitors of human USP17 deubiquitinase; AID 1645855, 2021; 47,000 tested, 6.5% active; purified USP17, Ub-rhodamine cleavage fluorescence, 3 h; Ubiquitin carboxyl-terminal hydrolase 17-like protein 5 (Homo sapiens), A8MUK1; inhibition, % at 50 µM
USP30 block: inhibitors of human USP30 deubiquitinase; Ubiquitin carboxyl-terminal hydrolase 30 (Homo sapiens), Q70CQ3; purified USP30, Ub-rhodamine cleavage fluorescence; inhibition, % at 25 µM; 47,000 tested, 5.3% active; AID 1645860, 2021
Hits are given with their value. Compounds with a hit are over-represented: about 14% of the library has one in this group of screens. No stated cut-off is given here; in the data, active means inhibition above about 30%; inactive means the rest.

For CCc1ccccc1NC(=O)CCn1c(=O)c2cccn2c2ccccc21 the results were USP28 block inactive, USP10 block inactive, USP8 inh 37.1, USP17 inh inactive and USP30 block inactive.
`Cc1ccc(Cn2nnc3c(=O)[nH]c(C4CCN(S(=O)(=O)c5ccc(S(=O)(=O)NC6CCCCC6)cc5)CC4)nc32)cc1` gave USP28 block inactive, USP10 block inactive, USP8 inh inactive, USP17 inh inactive and USP30 block inactive.
Screening O=C(COc1ccc(C2CCCCC2)cc1)Nc1ccc2oc(-c3cccnc3)nc2c1 returned USP28 block inactive, USP10 block inactive, USP8 inh inactive, USP17 inh inactive and USP30 block inactive.
`Cc1ccc2nc(CNC(=O)c3ccccc3-c3nc(-c4ccc(F)cc4)no3)[nH]c2c1` gave USP28 block inactive, USP10 block inactive, USP8 inh inactive, USP17 inh 78 and USP30 block inactive.
`O=C(NC1CCCC1)c1ccc2ccc(N3CCN(Cc4cccnc4)CC3)n2c1` gave USP28 block inactive, USP10 block inactive, USP8 inh inactive, USP17 inh inactive and USP30 block inactive.
Screening CCn1ccc2c(cc(C(=O)Nc3cccc(C)c3C)n2C)c1=O returned USP28 block 31, USP10 block inactive, USP8 inh inactive, USP17 inh inactive and USP30 block inactive.
COc1cccc(CNC(=O)[C@H](C)NC(=O)N2CCn3c2nc2ccccc23)c1 was read as USP28 block inactive, USP10 block inactive, USP8 inh inactive, USP17 inh inactive and USP30 block inactive.
Screening COc1cccc(NC(=O)Cn2cnc3c(cnn3C(C)(C)C)c2=O)c1 returned USP28 block 30, USP10 block inactive, USP8 inh inactive, USP17 inh inactive and USP30 block inactive.
Screening Cn1c(-c2nnc(SCC(=O)NCCc3ccccc3)o2)cc2ccccc21 returned USP28 block inactive, USP10 block inactive, USP8 inh inactive, USP17 inh 43 and USP30 block 57.
For CCc1nc(SCC(=O)Nc2ccc(Cl)c(Cl)c2)c2oc3ccccc3c2n1 the results were USP28 block inactive, USP10 block inactive, USP8 inh inactive, USP17 inh inactive and USP30 block inactive.
O=C(NCc1nnc(SCC(=O)N2CCc3ccccc32)o1)c1cccs1 was read as USP28 block inactive, USP10 block inactive, USP8 inh inactive, USP17 inh inactive and USP30 block inactive.
For COc1nccc(N2CCC(CC(=O)NCC3CC3)CC2)n1 the results were USP28 block inactive, USP10 block inactive, USP8 inh inactive, USP17 inh inactive and USP30 block inactive.
Screening O=S(=O)(c1cc(-c2nnc(C3CCCC3)o2)co1)N1CCCCCC1 returned USP28 block inactive, USP10 block inactive, USP8 inh inactive, USP17 inh inactive and USP30 block inactive.
For O=[N+]([O-])c1ccc(NCC2COc3ccccc3O2)c(Cl)c1 (centres undefined) the results were USP28 block 72, USP10 block inactive, USP8 inh inactive, USP17 inh inactive and USP30 block inactive.
`O=C(NCCCN1CCCC1=O)c1cc2occc2c(Nc2ccc(F)cc2)n1` gave USP28 block inactive, USP10 block inactive, USP8 inh inactive, USP17 inh inactive and USP30 block inactive.
COc1ccc(CNC(=O)CCc2nc3sc4c(c3c(=O)[nH]2)CCCCC4)cc1 was read as USP28 block inactive, USP10 block inactive, USP8 inh inactive, USP17 inh 51 and USP30 block inactive.
Screening CNC(=O)C(C#N)(Cc1ccccc1Cl)Cc1ccccc1Cl returned USP28 block inactive, USP10 block inactive, USP8 inh inactive, USP17 inh inactive and USP30 block inactive.
For Cc1cccc(NC(=O)N2CCCC2c2c(C)noc2C)c1C (centres undefined) the results were USP28 block inactive, USP10 block inactive, USP8 inh inactive, USP17 inh inactive and USP30 block inactive.
Screening COc1ccccc1N1CCN(C(=O)CCc2c(C)c3ccc(O)cc3oc2=O)CC1 returned USP28 block inactive, USP10 block inactive, USP8 inh inactive, USP17 inh inactive and USP30 block inactive.
`O=C(Nc1cccc(C(F)(F)F)c1)c1cc2c(s1)-c1ccccc1OC2` gave USP28 block inactive, USP10 block inactive, USP8 inh 72 and USP30 block 70.
`COc1ccc(S(=O)(=O)N(C)Cc2cccs2)cc1OC` gave USP28 block 68, USP10 block inactive, USP8 inh inactive, USP17 inh inactive and USP30 block inactive.
For Cc1ccc(N2CCCn3c2nc2c3c(=O)n(CCN3CCOCC3)c(=O)n2C)cc1 the results were USP28 block inactive, USP10 block inactive, USP8 inh inactive, USP17 inh inactive and USP30 block 33.6.
For O=C(CC1CCCC1)Nc1cccc(CCc2nc3ccccc3[nH]2)c1 the results were USP28 block inactive, USP10 block inactive, USP8 inh inactive, USP17 inh inactive and USP30 block inactive.
For O=C(CSc1ncnc2c1cnn2-c1ccc(F)cc1)Nc1ccc(F)cc1F the results were USP28 block inactive, USP10 block inactive, USP8 inh inactive, USP17 inh inactive and USP30 block inactive.
`COc1cc2c(=O)n(CC3CCCO3)c(=O)n(CC(=O)c3ccc4c(c3)OCO4)c2cc1OC` (centres undefined) gave USP28 block inactive, USP10 block 32.7, USP8 inh 47.4, USP17 inh inactive and USP30 block inactive.
For Cc1nc2cc(NC(=O)C3CN(C(=O)c4cnccn4)C3)ccc2s1 the results were USP28 block 54, USP10 block inactive, USP8 inh inactive, USP17 inh inactive and USP30 block inactive.
For CCCn1c(NC(=O)c2cccnc2)nc2ccccc21 the results were USP28 block 31.4, USP10 block inactive, USP8 inh inactive, USP17 inh inactive and USP30 block inactive.
Screening CCN(c1ccccc1)S(=O)(=O)c1ccc(N2C(=O)CCS2(=O)=O)cc1 returned USP28 block inactive, USP10 block inactive, USP8 inh inactive, USP17 inh inactive and USP30 block inactive.
For Cc1ccc2[nH]c3c(=O)n(Cc4cccnc4)cnc3c2c1 the results were USP28 block inactive, USP10 block inactive, USP8 inh inactive, USP17 inh 34 and USP30 block inactive.
`CN1C[C@@]23CN(C(=O)c4cnccn4)C[C@@H](C[C@@H]2S1(=O)=O)O3` gave USP28 block inactive, USP10 block inactive, USP8 inh inactive, USP17 inh inactive and USP30 block 32.
